Laboratory results from PubChem BioAssay (NCI).
The panel holds about 83,000 compounds, 20% with a hit somewhere; the sample as a whole holds those more often.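 How to read the values: 0–100, growth inhibition (40 = 60% inhibited); 0, no net growth; -100 to 0, cell death (-40 = 40% of starting cells died; -100 = all dead).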 The source made the active and inactive calls. The calls were made as follows: active = growth percent below 10; inactive = the rest.

Columns and labels:
Test in all cases: NCI-60 one-dose screen, 48 h (100 = growth as untreated, 0 = no growth, -100 = all killed)
Conditions in all cases: 10 µM
NCI-H23 lung = system: NCI-H23 lung
NCI-H226 lung = system: NCI-H226 lung
NCI-H322M lung = system: NCI-H322M lung
HOP-62 NSCLC = system: HOP-62 NSCLC
NCI-H460 lung = system: NCI-H460 lung
NCI-H522 lung = system: NCI-H522 lung
A549/ATCC NSCLC = system: A549/ATCC NSCLC
786-0 renal = system: 786-0 renal
COLO 205 colon = system: COLO 205 colon
DU-145 prostate = system: DU-145 prostate

Measured: growth

O=C(Nc1cccc(-n2cc(-c3ccncc3)c(-c3ccc(O)c(Cl)c3)n2)c1)c1ccc(Cl)c(Cl)c1
inactive: NCI-H23 lung 78.5% | NCI-H226 lung 80.6% | NCI-H322M lung 77.3% | HOP-62 NSCLC 67.7% | NCI-H460 lung 20.8% | NCI-H522 lung 41.5% | A549/ATCC NSCLC 41.2% | 786-0 renal 55.3% | COLO 205 colon 102% | DU-145 prostate 80.5%

CCN(CC)CCNc1ccc(CO)c2oc3cc(Cl)ccc3c(=O)c12
inactive: NCI-H23 lung 87.2% | NCI-H226 lung 95.7% | NCI-H322M lung 97.4% | HOP-62 NSCLC 88.4% | NCI-H460 lung 88.2% | NCI-H522 lung 77.9% | A549/ATCC NSCLC 90.4% | 786-0 renal 76% | COLO 205 colon 68.4% | DU-145 prostate 108%

CCC(=O)N1C/C(=C/c2ccc(Cl)cc2)C(=O)/C(=C/c2ccc(Cl)cc2)C1
active: NCI-H23 lung -25.6% | NCI-H226 lung -53.9% | NCI-H322M lung -16.6% | HOP-62 NSCLC -53% | NCI-H460 lung -13.8% | NCI-H522 lung -58.7% | A549/ATCC NSCLC -26.7% | 786-0 renal -69% | COLO 205 colon -76.5% | DU-145 prostate -41.6%

O=C(/C(=C/c1ccccc1)CN1CCCCC1)c1ccccc1
active: NCI-H23 lung -51.5% | NCI-H226 lung -31% | HOP-62 NSCLC -26.5% | NCI-H460 lung -23.9% | NCI-H522 lung -84% | A549/ATCC NSCLC -14.2% | 786-0 renal -91.5% | COLO 205 colon -79.1% | DU-145 prostate 8.22%
inactive: NCI-H322M lung 47.1%

CCCCCCCCCCCCC1C/C=C\CCCC(=O)O1 (stereo not given)
inactive: NCI-H23 lung 91.1% | NCI-H226 lung 167% | NCI-H322M lung 108% | HOP-62 NSCLC 106% | NCI-H460 lung 109% | NCI-H522 lung 98.1% | A549/ATCC NSCLC 80.7% | 786-0 renal 98.4% | COLO 205 colon 113% | DU-145 prostate 130%

CC(C)(Cl)CCC1=C(Cl)C(=O)c2ccccc2C1=O
inactive: NCI-H23 lung 32.9% | NCI-H226 lung 62.8% | NCI-H322M lung 100% | HOP-62 NSCLC 59% | NCI-H460 lung 65.6% | A549/ATCC NSCLC 82% | 786-0 renal 101% | COLO 205 colon 84% | DU-145 prostate 104%
active: NCI-H522 lung -29.7%

O=C(c1cccs1)c1ccccc1Cc1ccccc1
inactive: NCI-H23 lung 102% | NCI-H226 lung 92.3% | NCI-H322M lung 83.6% | HOP-62 NSCLC 96.6% | NCI-H460 lung 107% | NCI-H522 lung 100% | A549/ATCC NSCLC 89.1% | 786-0 renal 108% | COLO 205 colon 116% | DU-145 prostate 128%

O=C(Nc1cccc(Br)c1)c1cc(=O)[nH]c2ccccc12
inactive: NCI-H23 lung 103% | NCI-H226 lung 82.9% | NCI-H322M lung 94.2% | HOP-62 NSCLC 64.3% | NCI-H460 lung 105% | NCI-H522 lung 86.7% | A549/ATCC NSCLC 94.1% | 786-0 renal 103% | COLO 205 colon 85.1% | DU-145 prostate 110%

CC12O[C@H](C[C@@H](O)[C@H]1O)n1c3ccccc3c3c4c(c5c6ccccc6n2c5c31)C(=O)N(CCCN)C4=O
inactive: NCI-H23 lung 28.9% | NCI-H226 lung 27.4% | NCI-H322M lung 56.3% | HOP-62 NSCLC 25.3% | NCI-H460 lung 10.4% | A549/ATCC NSCLC 31.5% | 786-0 renal 53.9% | COLO 205 colon 12.9% | DU-145 prostate 60.8%
active: NCI-H522 lung -2.33%

COc1ccccc1CNCCN1C(=O)c2ccc3c4c(ccc(c24)C1=O)C(=O)N(CCNCc1ccccc1OC)C3=O
active: NCI-H23 lung -70.5% | NCI-H226 lung -74.7% | NCI-H322M lung -65.4% | HOP-62 NSCLC -79.8% | NCI-H460 lung -91.3% | NCI-H522 lung -83.4% | A549/ATCC NSCLC -93% | 786-0 renal -82.4% | COLO 205 colon -97.5% | DU-145 prostate -100%

CSc1nn(-c2ccccc2)c2ncnc(Oc3ccccc3)c12
inactive: NCI-H23 lung 101% | NCI-H226 lung 90.6% | NCI-H322M lung 88.6% | HOP-62 NSCLC 96.7% | NCI-H460 lung 103% | NCI-H522 lung 72.6% | A549/ATCC NSCLC 87.3% | 786-0 renal 92.9% | COLO 205 colon 118% | DU-145 prostate 101%

Clc1ccccc1N=Cc1ccc2c(c1)OCO2
inactive: NCI-H23 lung 108% | NCI-H226 lung 105% | NCI-H322M lung 110% | HOP-62 NSCLC 110% | NCI-H460 lung 116% | NCI-H522 lung 80.3% | A549/ATCC NSCLC 98.2% | 786-0 renal 104% | COLO 205 colon 109% | DU-145 prostate 112%

O=C1/C(=C\c2cn(C(=O)c3ccc(Cl)cc3)c3ccccc23)c2ccccc2N1C(=O)c1ccc(Cl)cc1
inactive: NCI-H23 lung 83.2% | NCI-H226 lung 89.4% | NCI-H322M lung 98.6% | HOP-62 NSCLC 61.4% | NCI-H460 lung 86% | A549/ATCC NSCLC 63.3% | 786-0 renal 93.7% | COLO 205 colon 105% | DU-145 prostate 85.1%
active: NCI-H522 lung 6.02%

COc1ccc(-c2nc3sc(-c4ccccc4)c(-c4ccccc4)n3c2/C=C/C(=O)c2ccccn2)cc1
active: NCI-H522 lung 6.21%
inactive: NCI-H23 lung 97.4% | NCI-H226 lung 84% | NCI-H322M lung 112% | HOP-62 NSCLC 134% | NCI-H460 lung 87% | A549/ATCC NSCLC 87.7% | 786-0 renal 98.7% | COLO 205 colon 76.4% | DU-145 prostate 96.7%

COC(=O)c1ccc(=O)oc1
inactive: NCI-H23 lung 93% | NCI-H226 lung 101% | NCI-H322M lung 106% | HOP-62 NSCLC 96.1% | NCI-H460 lung 110% | NCI-H522 lung 99.9% | A549/ATCC NSCLC 101% | 786-0 renal 99.4% | COLO 205 colon 119% | DU-145 prostate 114%

CCCCCCCCN(CCCCCCCC)CCCCCCCCCN1CCCc2cc(OC)ccc21
inactive: NCI-H23 lung 63.4% | NCI-H226 lung 89.7% | NCI-H322M lung 95.5% | HOP-62 NSCLC 85% | NCI-H460 lung 102% | NCI-H522 lung 79.4% | A549/ATCC NSCLC 97.2% | 786-0 renal 98.3% | COLO 205 colon 87.8% | DU-145 prostate 105%

CC(C)=CCc1cc(O)cc2c1OC(C=C(C)C)C1=C2C(=O)C2=C(NCCS2(=O)=O)C1=O (stereo not given)
active: NCI-H23 lung -48.7% | NCI-H226 lung -17.6% | NCI-H322M lung -17.5% | HOP-62 NSCLC -12.6% | NCI-H460 lung 3.29% | NCI-H522 lung -20.6% | A549/ATCC NSCLC 2.33% | COLO 205 colon -61.3% | DU-145 prostate -95.3%
inactive: 786-0 renal 22.9%

O=C(O)CN1C(=O)c2cccc3cccc(c23)C1=O
inactive: NCI-H23 lung 101% | NCI-H226 lung 96.5% | NCI-H322M lung 102% | HOP-62 NSCLC 97.4% | NCI-H460 lung 110% | NCI-H522 lung 94.1% | A549/ATCC NSCLC 95.4% | 786-0 renal 91.7% | COLO 205 colon 105% | DU-145 prostate 117%

COc1cc(NC(=O)CSc2nc3ccccc3c(=O)n2CCc2ccccc2)cc(OC)c1OC
inactive: NCI-H23 lung 26.6% | NCI-H322M lung 27.7% | A549/ATCC NSCLC 24.9% | COLO 205 colon 29.9% | DU-145 prostate 45.9%
active: NCI-H226 lung -0.963% | HOP-62 NSCLC 9.57% | NCI-H460 lung -30.2% | NCI-H522 lung -23.9% | 786-0 renal -80.1%

COc1cc(OC)cc(-c2cncn2-c2ccc(-c3nc4cc(OC)cc(OC)c4s3)cc2)c1
inactive: NCI-H23 lung 57.5% | NCI-H226 lung 67.7% | NCI-H322M lung 82.8% | HOP-62 NSCLC 79.7% | NCI-H460 lung 51.3% | NCI-H522 lung 61.3% | A549/ATCC NSCLC 45.4% | 786-0 renal 66% | COLO 205 colon 79.5% | DU-145 prostate 78.1%

CC/C(=N\N=C(/CC)c1ccc(Br)cc1)c1ccc(Br)cc1
inactive: NCI-H23 lung 86.2% | NCI-H226 lung 94% | NCI-H322M lung 108% | HOP-62 NSCLC 94.9% | NCI-H460 lung 105% | NCI-H522 lung 71.5% | A549/ATCC NSCLC 98.7% | 786-0 renal 98.9% | COLO 205 colon 100% | DU-145 prostate 116%

O=S(=O)(NCCCNc1nccc(-c2c(-c3ccc(F)cc3)nc3sccn23)n1)c1ccc2ccccc2c1
inactive: NCI-H23 lung 66.2% | NCI-H226 lung 57.4% | NCI-H322M lung 49.6% | HOP-62 NSCLC 81.3% | NCI-H460 lung 22.7% | NCI-H522 lung 46.2% | A549/ATCC NSCLC 28.9% | 786-0 renal 55.5% | COLO 205 colon 10.1% | DU-145 prostate 46.4%

COc1cc(NC(=O)c2sc3nc4c(cc3c2N)C(O)CCC4)cc(OC)c1 (stereo not given)
inactive: NCI-H23 lung 99.3% | NCI-H226 lung 97.1% | NCI-H322M lung 88.7% | HOP-62 NSCLC 65.8% | NCI-H460 lung 104% | NCI-H522 lung 69% | A549/ATCC NSCLC 86.1% | 786-0 renal 97.3% | COLO 205 colon 105% | DU-145 prostate 108%

Oc1[nH]c2ccc(Cl)cc2c1/C=c1/ccc2c(c1)N=C(c1cc(F)cc(F)c1)N=2
inactive: NCI-H23 lung 64% | NCI-H226 lung 86.1% | NCI-H322M lung 93.2% | HOP-62 NSCLC 58.7% | NCI-H460 lung 63.8% | NCI-H522 lung 33.7% | A549/ATCC NSCLC 57.4% | 786-0 renal 85.9% | COLO 205 colon 77.1% | DU-145 prostate 81.8%

Fc1ccc(-c2nnc(-c3c(-c4ccc(F)cc4)nc4ccccn34)o2)cc1
inactive: NCI-H23 lung 69% | NCI-H226 lung 84.2% | NCI-H322M lung 105% | HOP-62 NSCLC 78.5% | NCI-H460 lung 70% | NCI-H522 lung 25.9% | A549/ATCC NSCLC 72.4% | 786-0 renal 88.2% | COLO 205 colon 79.5% | DU-145 prostate 92.1%

CN(C)CCN1C(=O)c2cccc3cc(N)cc(c23)C1=O
inactive: NCI-H23 lung 31.5% | NCI-H322M lung 29.4% | HOP-62 NSCLC 34% | A549/ATCC NSCLC 12% | 786-0 renal 25.7% | COLO 205 colon 26.2%
active: NCI-H226 lung -30.3% | NCI-H460 lung 0.597% | NCI-H522 lung -28.3% | DU-145 prostate 4.45%

COc1ccc(/C(=C2\O[C@@H]([C@H]3COC(C)(C)O3)[C@H]3OC(C)(C)O[C@@H]23)c2cc(OC)c(OC)c(OC)c2)cc1O
inactive: NCI-H23 lung 72.3% | NCI-H226 lung 108% | NCI-H322M lung 34.8% | HOP-62 NSCLC 48.5% | NCI-H460 lung 79.4% | NCI-H522 lung 43.4% | A549/ATCC NSCLC 84.2% | 786-0 renal 101% | COLO 205 colon 121% | DU-145 prostate 34.8%
